Screens (PubChem)
An excerpt weighted towards active compounds, which were near 21% of everything screened.
Shiga inhibitor = A qHTS for Small Molecule Inhibitors of Shiga Toxin; actives 9.2% (n = 290,000); inhibition, % at 38.7 µM; AID 2315, 2010; Vero cells, Shiga toxin protein synthesis inhibition reporter; in the data active = inhibition mostly above about 28%, no sharp cut-off; inactive = mostly below about 43%
Cycloheximide cs = Cycloheximide Counterscreen for Small Molecule Inhibitors of Shiga Toxin; cell reporter, cycloheximide protein synthesis inhibition counterscreen; max response, %; actives 12% (n = 300,000); in the data active = max response mostly above about 13%, no sharp cut-off; inactive = mostly below about 14%; note: read at 38.3 µM for the half of the compounds with a filed dose
NS1 inh = qHTS Assay for Inhibitors of Influenza NS1 Protein Function | Potency, µM (top dose mostly 46.1 µM) | actives 0.4% (n = 270,000); calls by dose curve; note: actives are rising curves; nearly all actives have a fitted effect of over 50% in size
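Compounds were scored for reversing the slow growth caused by influenza A NS1 in S. cerevisiae, measured by optical density at 600 nm. Assay medium contained 2% galactose at pH 6.0; NS1-free yeast of the same strain were the positive control.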
Pf growth 48h = Primary qHTS for delayed death inhibitors of the malarial parasite plastid, 48 hour incubation; P. falciparum luciferase growth in erythrocytes, 48 h; Potency, µM (doses to about 28.7 µM), hits mostly inhibitors; actives 5.9% (n = 310,000); AID 504832, 2011
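Cell-based growth assay: transgenic P. falciparum expressing firefly luciferase, cultured in red cells within RPMI 1640 containing 0.5% w/v Albumax, 24 mM bicarbonate and gentamycin. A drop in luciferase activity indicates inhibition.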
Pf growth 96h = Primary qHTS for delayed death inhibitors of the malarial parasite plastid, 96 hour incubation; actives 6.9% (n = 320,000); AID 504834, 2011; P. falciparum luciferase reporter growth, 96 h; Potency, µM (series often up to 28.7 µM), hits mostly inhibitors
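Plates of compound plus infected erythrocytes (2% hematocrit, 0.05% parasitemia final) incubate 96 hours, 37 C, 5% CO2. Detection reagent added; reduced luminescence from the parasites' luciferase reporter flags inhibition.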
Numbers stand for hits; [ ] = remark or other dose. Unless noted, calls come from the whole dose curve; as a rule, active = well fitted inhibition curve with a large enough effect; inconclusive = small, poorly fitted or top-dose-only effect, or another doubt; inactive = no such curve, though single readings can be large or run the other way.

How did CC(C)c1ccc(NC(=O)Cn2nnc(C(=O)NCc3ccco3)c2N)cc1 do in these assays?
Shiga inhibitor: inactive; Cycloheximide cs: inactive; NS1 inh: inactive; Pf growth 48h: inactive; Pf growth 96h: 12µM

What do the screens show for `COc1cccc(C(=O)/C=C/Nc2ccc(S(=O)(=O)Nc3nc(C)cc(C)n3)cc2)c1`?
Shiga inhibitor: inactive; Cycloheximide cs: inactive; NS1 inh: inactive; Pf growth 48h: inactive; Pf growth 96h: 2.08µM

Results for COc1cccc(-n2c(SCC(=O)NCCC3=CCCCC3)nc3n[nH]c(C)c3c2=N)c1 ?
Shiga inhibitor: inactive; Cycloheximide cs: inactive; NS1 inh: inactive; Pf growth 48h: 9.3µM; Pf growth 96h: inconclusive

What do the screens show for `O=C(/C=C/c1ccccc1)c1ccc2c3c(cccc13)CC2`?
Shiga inhibitor: 73.6; Cycloheximide cs: 29.8; NS1 inh: inactive; Pf growth 48h: inactive; Pf growth 96h: inconclusive

Results for Cc1[nH]c(=O)[nH]c(=O)c1NC(=O)CSc1ncccc1-c1nc2ccccc2[nH]1 ?
Shiga inhibitor: inactive; Cycloheximide cs: inactive; NS1 inh: inactive; Pf growth 48h: inactive; Pf growth 96h: inconclusive

What do the screens show for `c1ccc2c(-c3csc(-c4ccncc4)n3)c[nH]c2c1`?
Shiga inhibitor: 96; Cycloheximide cs: 45; NS1 inh: inactive; Pf growth 48h: inactive; Pf growth 96h: inconclusive

What do the screens show for `C/C(Cn1nnc([N+](=O)[O-])n1)=N\NC(=O)c1cccc(Cl)c1`?
Shiga inhibitor: 43.6; Cycloheximide cs: 20.2; NS1 inh: inactive; Pf growth 48h: inconclusive; Pf growth 96h: 11.7µM

How did CN1C(=O)[C@@H]2C[C@@]3([C@@]45C[C@H]6C(=O)N(C)[C@@H](Cc7ccccc7)C(=O)N6[C@@H]4Nc4ccccc45)c4ccccc4N[C@H]3N2C(=O)[C@@H]1Cc1ccccc1 do in these assays?
Pf growth 48h: 12µM; Pf growth 96h: inconclusive

Results for Cc1ccc(C2Oc3ccccc3C3=C2C(c2cccs2)n2ncnc2N3)cc1 (stereo unspecified) ?
Shiga inhibitor: inactive; Cycloheximide cs: inactive; NS1 inh: inactive; Pf growth 48h: 12µM; Pf growth 96h: inconclusive

What do the screens show for `CC1CCCC(C)N1C(=O)COC(=O)c1n[nH]c(=O)c2ccccc12` (stereo unspecified)?
Pf growth 48h: inactive; Pf growth 96h: inactive

What do the screens show for `COc1ccc(Br)cc1/C=C/c1ccc2cccc(O)c2n1`?
Shiga inhibitor: inactive; Cycloheximide cs: inactive; NS1 inh: inactive; Pf growth 48h: 2.08µM; Pf growth 96h: inconclusive

How did O=C(Nc1nc(-c2cc(F)ccc2F)cs1)C1=NN(c2ccccc2)C(=O)CC1 do in these assays?
Shiga inhibitor: inactive; Cycloheximide cs: inactive; Pf growth 48h: inconclusive; Pf growth 96h: inconclusive

How did CC12CCC(=O)N1C(C(=O)NCCc1ccc(S(N)(=O)=O)cc1)CS2 (stereo unspecified) do in these assays?
Shiga inhibitor: inactive; Cycloheximide cs: inactive; NS1 inh: inactive; Pf growth 48h: inactive; Pf growth 96h: inconclusive

What do the screens show for `Cc1nc2ccc(NC(=O)COc3cccc(F)c3)cc2s1`?
Shiga inhibitor: inactive; Cycloheximide cs: 26; NS1 inh: inactive; Pf growth 48h: inactive; Pf growth 96h: inactive

What do the screens show for `CCC1(C(=O)OC)NC(c2ccco2)C2C(=O)N(c3ccc(F)cc3)C(=O)C21` (stereo unspecified)?
Shiga inhibitor: inactive; Cycloheximide cs: inactive; NS1 inh: inactive; Pf growth 48h: inactive; Pf growth 96h: inactive

What do the screens show for `CCc1ccccc1NC(=O)c1ccoc1C`?
Shiga inhibitor: inactive; Cycloheximide cs: inactive; NS1 inh: inactive; Pf growth 48h: inactive; Pf growth 96h: inactive

How did CN(Cc1ccccc1)C(=O)COC(=O)C1CCN(S(=O)(=O)c2ccc3c(c2)OCCO3)CC1 do in these assays?
Pf growth 48h: inactive; Pf growth 96h: inactive

How did COc1ccccc1-c1c(C(F)(F)F)oc2cc(OCC(=O)Nc3cc(C)ccc3C)ccc2c1=O do in these assays?
Shiga inhibitor: inactive; Cycloheximide cs: inactive; NS1 inh: inactive; Pf growth 48h: inconclusive; Pf growth 96h: inactive

What do the screens show for `O=C(NC(C(=O)c1ccccc1)N1CCOCC1)c1ccccc1` (stereo unspecified)?
Shiga inhibitor: inactive; Cycloheximide cs: 15.7; NS1 inh: inactive; Pf growth 48h: inactive; Pf growth 96h: 10.4µM

How did COc1ccc2c(CC(=O)NCCN3C(=O)S/C(=C\c4cccnc4)C3=O)coc2c1 do in these assays?
Shiga inhibitor: inactive; Cycloheximide cs: inactive; NS1 inh: inactive; Pf growth 48h: inconclusive; Pf growth 96h: inconclusive

How did Cc1ccccc1-n1c(O)c(/C=N/N2CCCCC2c2cccnc2)c(=O)[nH]c1=O (stereo unspecified) do in these assays?
Shiga inhibitor: inactive; Cycloheximide cs: inactive; NS1 inh: inactive; Pf growth 48h: inactive; Pf growth 96h: inactive

How did COc1ccc(C(=O)NCCCc2ccccc2)cc1OC do in these assays?
Cycloheximide cs: 14.0; NS1 inh: inactive; Pf growth 48h: inactive; Pf growth 96h: inconclusive

What do the screens show for `Cc1ccc(NC(=O)n2ncc3c(C)cccc32)cc1F`?
Shiga inhibitor: 105.9; Cycloheximide cs: 72.1; NS1 inh: inactive; Pf growth 48h: inactive; Pf growth 96h: inactive

How did Clc1ccc(-c2nc3ccccc3[nH]2)cn1 do in these assays?
Shiga inhibitor: inactive; Cycloheximide cs: 23.4; NS1 inh: inactive; Pf growth 48h: inactive; Pf growth 96h: inactive

What do the screens show for `Cc1ccc(-n2nc(CN3CCOCC3)c(-c3ccccc3)c2N)c(C)c1`?
Shiga inhibitor: inactive; Cycloheximide cs: inactive; NS1 inh: inactive; Pf growth 48h: inactive; Pf growth 96h: inactive

What do the screens show for `CCCNC(=S)N1CCN(CC)CC1`?
Shiga inhibitor: inactive; Cycloheximide cs: inactive; NS1 inh: inactive; Pf growth 48h: inactive; Pf growth 96h: inconclusive

Results for Cc1ccc(C2C(/C=C3/SC(=S)NC3=O)=C(c3cccs3)Oc3ccccc32)cc1 (stereo unspecified) ?
Shiga inhibitor: inactive; Cycloheximide cs: inactive; NS1 inh: inactive; Pf growth 96h: 9.3µM

What do the screens show for `COc1ccc(OCC(=O)Nc2cc(-c3nn(C)c(=O)c4ccccc34)ccc2N2CCOCC2)cc1`?
Shiga inhibitor: inactive; Cycloheximide cs: inactive; NS1 inh: inactive; Pf growth 48h: inconclusive; Pf growth 96h: 5.9µM

How did COc1cc(OC)c(C2=NOC(C(=O)Nc3c(C)nn(CC(=O)N4CCCC4)c3C)C2)cc1Cl (stereo unspecified) do in these assays?
Shiga inhibitor: inactive; Cycloheximide cs: inactive; NS1 inh: inactive; Pf growth 48h: inactive; Pf growth 96h: 5.9µM

How did Cc1sc(NC(=O)c2ccco2)c(CN2CCC(C)CC2)c1C do in these assays?
Shiga inhibitor: inactive; Cycloheximide cs: inactive; NS1 inh: inactive; Pf growth 96h: inconclusive

What do the screens show for `O=C(CCCN1C(=O)/C(=C/c2ccccc2Cl)SC1=S)N1CCCC1`?
Shiga inhibitor: inactive; Cycloheximide cs: inactive; NS1 inh: inactive; Pf growth 48h: inconclusive; Pf growth 96h: 9.3µM

Results for O=[N+]([O-])c1ccc(C2=NN(CCO)C(=Nc3ccc(OC(F)(F)F)cc3)SC2)cc1 ?
Shiga inhibitor: inactive; Cycloheximide cs: inactive; NS1 inh: inactive; Pf growth 48h: inactive; Pf growth 96h: inactive

Results for O=C(c1cccc(NS(=O)(=O)c2ccc(F)c(F)c2)c1)N1CCN(C(c2ccccc2)c2ccccc2)CC1 ?
Shiga inhibitor: inactive; Cycloheximide cs: inactive; NS1 inh: inactive; Pf growth 48h: 13µM; Pf growth 96h: inconclusive

What do the screens show for `COCCn1nnnc1SCC(=O)c1ccccc1`?
Shiga inhibitor: inactive; Cycloheximide cs: 14; NS1 inh: inactive; Pf growth 48h: inactive; Pf growth 96h: inconclusive
